High-throughput results (PubChem)
IL-1B inflam inh = qHTS for Inhibitors of Inflammasome Signaling: IL-1-beta AlphaLISA Primary Screen. AID 743279, 2014. THP-1 LPS/ATP IL-1B secretion, AlphaLISA, 16 h; hits give low values. activity change, % at 57.5 µM. 360,000 compounds, 4.7% hits; in the data active = activity change below about -50%; inconclusive = mostly about -30% to -49%
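Secreted IL-1B measured by AlphaLISA bead assay after 16 h compound exposure of THP-1 cells; compounds (final up to 57.5 uM) added 1 h before LPS (250 ng/mL) and ATP (1.25 mM) stimulation; lower signal means less secretion.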
HT1080 IDH1KD tx = qHTS for induction of synthetic lethality in tumor cells producing 2HG: qHTS for the HT-1080-IDH1KD cell line. HT-1080 IDH1 knockdown viability, ATP luminescence, 48 h. Potency, µM (highest dose often 46.1 µM), for inactives: at the highest dose activity, negative = toxicity, hits mostly cytotoxic. 360,000 compounds, 2% hits. AID 686971, 2013;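 note: potency is the fitted concentration of half-maximal effect; 0% = DMSO wells and -100% = cell-free medium wells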
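Viability of IDH1-knockdown HT-1080 fibrosarcoma cells was assessed by CellTiter-Glo after 48 h at 37 °C with titrated compound; concentration-effect curves were classified by fit quality and response size.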
TDP1 cell CPT = qHTS for Inhibitors of human tyrosyl-DNA phosphodiesterase 1 (TDP1): qHTS in cells in presence of CPT; Potency, µM (highest dose often 46.2 µM), inactives show top-dose activity change, negative = growth inhibition, actives largely listed as inhibitors; chicken DT40 Tdp1-/-;hTDP1 cells + 20 nM CPT, ATP luminescence, 48 h; AID 686979, 2013; 420,000 compounds, 12% hits; note: potency is the fitted concentration of half-maximal effect; nearly all actives have a fitted effect of over 55% in size
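Chicken DT40 Tdp1-/- cells stably complemented with human TDP1 were seeded at 400 cells/well in medium containing 20 nM camptothecin, exposed to pin-transferred compounds, and grown at 37 °C for at least 48 hr. Viability was read as ATP luminescence.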
HT1080NT lethal = qHTS for induction of synthetic lethality in tumor cells producing 2HG: qHTS for the HT-1080-NT fibrosarcoma cell line | HT-1080-NT fibrosarcoma viability, CellTiter-Glo ATP luminescence, 48 h | Potency, µM (highest dose often 46.1 µM), without a hit: at the highest dose activity, negative = less viability, actives largely listed as cytotoxic | 360,000 compounds, 1.6% hits;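 note: NT is the 2HG producing partner of a matched IDH1 knockdown line; potency is the fitted concentration of half-maximal effect; 0% = DMSO-treated cells and -100% = media-only wells without cells; nearly all actives have a fitted effect of over 55% in size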
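Viability by CellTiter-Glo luminescence after 48 h compound exposure at 37C of HT-1080-NT cells (750/well, RPMI, 5% FBS). % activity scaled between DMSO wells and medium-only wells, then curve-fitted and categorized by curve class.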
12-LOX inh = Primary qHTS assay for inhibitors of human arachidonate 12S-lipoxygenase (ALOX12): Round 2. Polyunsaturated fatty acid lipoxygenase ALOX12 (Homo sapiens), P18054. purified 12hLO, xylenol orange hydroperoxide absorbance. Potency, µM (highest dose often 108 µM), without a hit: at the top dose activity change, negative = inhibition, usual class: inhibitors. 580,000 compounds, 1.1% hits. AID 1671190, 2021; note: potency is the fitted concentration of half-maximal effect
Target sequence (P18054 whole entry, looked up): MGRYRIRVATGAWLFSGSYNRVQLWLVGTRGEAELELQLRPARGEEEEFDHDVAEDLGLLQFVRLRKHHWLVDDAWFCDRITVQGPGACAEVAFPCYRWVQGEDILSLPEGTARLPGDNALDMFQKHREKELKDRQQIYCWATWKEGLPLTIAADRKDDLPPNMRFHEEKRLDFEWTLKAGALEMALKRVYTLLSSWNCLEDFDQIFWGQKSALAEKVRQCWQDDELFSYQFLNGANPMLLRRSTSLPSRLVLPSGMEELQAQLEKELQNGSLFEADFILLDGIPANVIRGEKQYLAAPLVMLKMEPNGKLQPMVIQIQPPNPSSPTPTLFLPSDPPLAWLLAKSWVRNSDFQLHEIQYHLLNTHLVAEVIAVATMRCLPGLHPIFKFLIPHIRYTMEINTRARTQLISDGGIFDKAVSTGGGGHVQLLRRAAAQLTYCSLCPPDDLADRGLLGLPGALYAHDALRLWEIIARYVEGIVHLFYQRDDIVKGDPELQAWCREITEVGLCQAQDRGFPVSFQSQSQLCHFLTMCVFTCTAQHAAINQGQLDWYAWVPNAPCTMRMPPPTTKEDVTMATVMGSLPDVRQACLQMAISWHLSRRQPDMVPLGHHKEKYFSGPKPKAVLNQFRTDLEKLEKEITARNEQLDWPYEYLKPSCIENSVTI
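Hydroperoxide product was detected by ferrous iron/xylenol orange as the 573 to 405 nm absorbance ratio. Arachidonic acid at 40 uM (final) was turned over for 30 min at room temperature by 150 nM human 12hLO, pH 7.0 Hepes buffer, after 15 min compound preincubation.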
TDP1 cell noCPT = qHTS for Inhibitors of human tyrosyl-DNA phosphodiesterase 1 (TDP1): qHTS in cells in absence of CPT. DT40 Tdp1-/- hTDP1 cells, no CPT, ATP luminescence, 48 h. Potency, µM (top dose mostly 46.2 µM), inactives show top-dose activity change, negative = growth inhibition, hits mostly inhibitors. 420,000 compounds, 15% hits; note: potency is the fitted concentration of half-maximal effect; nearly all actives have a fitted effect of over 55% in size
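Compound effects on proliferation are scored in DT40 Tdp1-/-;hTDP1 cells in the absence of CPT. ATP levels (CellTiter-Glo luminescence) are recorded after a ≥48 hr, 37 °C incubation.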
* marks the source's active call; other numbers are inactive results; i = inactive; u = inconclusive; x = not tested or not shown; [ ] = another dose, or the depositor's remark. Many of the other results were omitted from the sample, so hits are more common in it than they were. Unless noted, calls come from the whole dose curve; as a rule, active = well fitted curve in the direction sought with a large enough effect; inconclusive = small, poorly fitted or top-dose-only effect, or another doubt; inactive = no such curve, though single readings can be large; an effect the other way counts as inactive or inconclusive. Unless noted, % is set by controls: 0 for no effect and ±100 for the full control effect.

SMILES	IL-1B inflam inh	HT1080 IDH1KD tx	TDP1 cell CPT	HT1080NT lethal	12-LOX inh	TDP1 cell noCPT
Cc1c(Cc2ccccc2)sc(NC(=O)C(C)(C)C)c1C(N)=O	0	1%	16µM*	-9%	-35%	29µM*
Cc1ccc(C2=Nc3ccccc3N=C(C(Cl)Cl)C2)cc1	-26	u	18µM*	-27%	-3%	16µM*
Cc1cc(C)c2cc3c(N)c(C(=O)N4CCOCC4)sc3nc2c1	-76*	-6%	-8%	0%	-28%	u
Clc1ccccc1N=C1NN=C(c2cccs2)CS1	-77*	u	-4%	u	39%	-2%
CCc1ccccc1NC(=O)c1nc2ccccc2nc1Cl	x	x	x	x	-1%	x
COc1ccc(Cl)cc1NC(=O)CSc1nc(N2CCCCC2)nc(N2CCCCC2)n1	14	9%	u	6%	0%	16µM*
CC(C)(C)NC(=S)Nc1ccc(Br)cc1	1	1%	u	5%	-8%	u
Cc1ccc(-c2nc3ccccc3c(C(=O)NCc3cccs3)c2C)cc1	-8	-10%	21µM*	-10%	u	u
O=C(/C=C/c1ccccc1)Nc1cccnc1	-6	0%	-4%	14%	18%	-22%
CCN(CC)c1ccc(S(=O)(=O)N2CCOCC2)cc1NC(=O)CNCc1ccccc1	-22	-7%	u	-1%	17%	21µM*
COc1ccc(OC)c(S(=O)(=O)Nc2ccc(Oc3ccccc3)cc2)c1	21	u	u	-15%	-4%	u
CCN(CC)c1ccc(/C=C/c2ccc3ccccc3n2)cc1	x	x	0.16µM*	x	x	0.16µM*
COc1ccc2c(c1OC)OCC(c1ccc(OC)c(OC)c1OC)C2 (stereo unspecified)	x	x	6%	x	x	-9%
O=C(/C=C/c1cccc(Br)c1)c1ccc2c3c(cccc13)CC2	x	x	x	x	-2%	x
O=C(Nc1cccc(Cl)c1)c1cc(S(=O)(=O)N2CCCc3ccccc32)ccc1F	x	x	10µM*	x	u	4.1µM*
Fc1ccc(CNc2nc(-c3cccnc3)nc3ccccc23)cc1	-69*	u	u	-29%	u	18µM*
CN(c1ccccc1)S(=O)(=O)c1cccc(NC(=O)CC(C)(C)C)c1	-23	1%	16µM*	20%	-16%	15µM*
CCCOc1cccc(C2C(C(=O)c3cccs3)=C(O)C(=O)N2Cc2cccnc2)c1 (stereo unspecified)	57	u	u	-16%	-10%	16µM*
CCOC(=O)c1[nH]c2c(c1C)C(=O)CC(c1ccc(F)cc1)C2 (stereo unspecified)	126	2.9µM*	0.73µM*	2.1µM*	482%	0.65µM*
CCc1c(C(=O)NCc2ccccc2Cl)[nH]c(C)c1C(C)=O	30	-6%	23µM*	-16%	-9%	16µM*
O=[N+]([O-])c1cccc(/C=N/n2cnnc2)c1O	22	13%	4%	5%	9%	-15%
O=C(Nc1cccc(S(=O)(=O)Nc2ccc(Cl)cc2)c1)c1cc2c(s1)CCCC2	-81*	21µM*	u	21µM*	u	u
COc1ccc(Cl)cc1NC(=O)[C@H]1C[C@@H]2CCCN2[C@]12C(=O)Nc1ccc(Cl)cc12	x	x	x	x	-43%	x
O=Cc1cc(Br)cc(Cl)c1O	x	x	x	x	45µM*	x
COc1cc(C2c3c(oc4ccccc4c3=O)C(=O)N2c2nncs2)cc(OC)c1OC (stereo unspecified)	x	x	4%	x	-2%	5%
SMILES	IL-1B inflam inh	HT1080 IDH1KD tx	TDP1 cell CPT	HT1080NT lethal	12-LOX inh	TDP1 cell noCPT
COCCCNC(=O)C1CCC(CNS(=O)(=O)c2ccc3c(c2)N(C(C)=O)CCO3)CC1 (stereo unspecified)	15	4%	-3%	-5%	-10%	4%
Cc1ccccc1CC(=O)N1CCC2(CCC(=O)N(Cc3ccccc3)C2)CC1	x	x	x	x	81%	x
CCOC(=O)c1noc2ncnc(N3CCN(c4cccc(C(F)(F)F)c4)CC3)c12	x	x	16µM*	x	-2%	13µM*
Cc1cccc(OCCn2nc(C(=O)O)c3ccccc3c2=O)c1	15	-2%	-18%	-7%	-4%	-28%
COc1nc(C(=O)N(C)CC(=O)NC(C)(C)C)cc2ccccc12	x	x	x	x	35%	x
CCOC(=O)Oc1c(OC)cc(C(=O)O[C@@H]2C[C@@H]3CN4CCc5c([nH]c6cc(OC)ccc56)[C@H]4C[C@@H]3[C@H](C(=O)OC)[C@H]2OC)cc1OC	0	u	23µM*	15µM*	u	13µM*
Cc1[nH]n(-c2ccccc2)c(=O)c1/C=N/O	14	u	-20%	u	10%	-19%
CCCN1CCC(NC(=O)c2cccc(Oc3ccccc3)c2)CC1	i	-1%	u	-3%	-6%	23µM*
COc1cc2nc(NC3CCN(Cc4ccccc4)CC3)nc(N3CCCN(C)CC3)c2cc1OC	x	2.8µM*	5µM*	6.3µM*	x	5µM*
N#CC1(Nc2ccc3ccccc3c2)CCCC1	7	1%	14%	-1%	0%	-7%
CC(C)(C(=O)NCCc1cccs1)c1ccccc1	x	x	x	x	17%	x
CC(NC(=O)Nc1ccc2c(c1)OCCO2)c1ccc(Cl)s1 (stereo unspecified)	x	x	x	x	-18%	x
Clc1cc(Cl)c(N/N=C/c2c(Cl)cccc2Cl)c(Cl)c1	x	x	x	x	37%	x
CCc1ccc(NC(=O)Cn2c(=O)n(CCC(=O)NCCc3ccc(OC)c(OC)c3)c(=O)c3ccccc32)cc1	x	x	-4%	x	-10%	3%
Fc1cnc(N/N=C/c2ccc(-c3ccc(Br)cc3)o2)nc1N1CCOCC1	50	-10%	11%	1%	39%	3%
O=C(Nc1ccccc1Cl)c1cc(C2CCCCN2C(=O)c2ccccc2)on1 (stereo unspecified)	9	u	29µM*	19%	13%	u
NC(=O)C1CCCN(CCc2ccccc2)C1 (stereo unspecified)	6	3%	-14%	8%	1%	-11%
